Hit rate of the full screen: of about 69,000 compounds, about 8,600 (12%) showed an effect of 50% or more. For the sample, strong results were picked, then their nearest neighbours and some compounds at random.

In the test the test system is Plasmodium berghei. The experiment in a line: Screen against P. berghei liver stage (PbLuc), transformed with Luciferase, at 10uM. Type of test: functional, HepG2. The conditions noted are these: tested at 10 uM.
Turning to `COc1ccc(OC)c(CNCc2c(C(C)C)nn(C)c2N(C)C)c1`, the INHIBITION is reported as 30.08%.
The figure for `CN(Cc1cc(C(C)(C)C)n[nH]1)Cc1c[nH]nc1-c1ccc(F)cc1` is 47.6%; for `O=C(NCCc1csc(-c2ccncc2)n1)C1CC(=O)N(C2CC2)C1` (stereo unspecified) it is 2.66%; for `Cc1nc(-c2ccc(Cl)cc2)n(CC(=O)NC(C)C)c(=O)c1CCO` it is 61.4%.
In the case of `NC(=O)NC(=O)CCN1CCCC1c1nc(C2CCCCC2)co1` (stereo unspecified), the INHIBITION is -5.33%.
Consider `COc1ccccc1C(O)CNc1nccc(-c2ccc(C)nc2C)n1` (stereo unspecified), for which the INHIBITION came out at 0.868%.
For the compound `COc1ccc(C(=O)N(C)Cc2nnc3ccccn23)cc1`, the INHIBITION is -35.7%.
The figure for `COc1ccc(OC)c(NC(=O)CSc2ccc3nncn3n2)c1` is 7.25%; for `CN(Cc1ccccc1CNC(=O)C1CNC(=O)N1)C1CCCCC1` (stereo unspecified) it is 57.7%; for `OCCOCc1n[nH]c2c1CN(Cc1ccco1)C2` it is 23.3%.
Consider `CN(C)S(=O)(=O)N1CC[C@]2(O)CCN(c3nc4ccccc4s3)C[C@@H]2C1`, for which the INHIBITION is listed as 11.3%.
On to `O=c1[nH]c(NCc2cccc(-c3ccccc3)c2)nc2c1CCNC2`, for which the INHIBITION is recorded as 21.9%.
Take `CC(C)NC(=O)CCNC(=O)c1cnc(Cc2ccc(F)cc2)s1`: the INHIBITION worked out at 10.6%.
In the case of `Cc1ccc(C(=O)N2CCCCC2c2[nH]ncc2S(C)(=O)=O)s1` (stereo unspecified), the INHIBITION stood at 36.7%.
On to `COCCN1CCCC2(CCN(c3nccnc3N(C)C)C2)C1=O` (stereo unspecified), for which the INHIBITION is given as -52.2%.
Turning to `COc1ccc2c(c1)CCCN(C(=O)NCC1CCCO1)C2` (stereo unspecified), the INHIBITION was 37.4%.
Take `Clc1ccccc1Cn1cc(CNC2CCc3ncnn3C2)cn1` (stereo unspecified): the INHIBITION is reported as -12.1%.
The value for `O=S(=O)(NC1CCCOC1)c1ccc(C(F)(F)F)nc1` (stereo unspecified) was 30%.
On to `CN(c1ccc(C(=O)NCCN2CCOCC2)c(Cl)c1)S(C)(=O)=O`, for which the INHIBITION is recorded as 38.5%.
With `CC(=O)N1CCC(N2CCN(Cc3ccc(C)o3)C(CCO)C2)CC1` (stereo unspecified), the INHIBITION is reported as 33.7%.
As to `Cc1cccc(NC(=O)[C@@H]2CCCN2Cc2ccc(C#N)cc2F)n1`, the INHIBITION amounted to 25.2%.
With `CN1CCN(C(=O)N2C[C@@H]3CC[C@H]2CN(Cc2ccccc2)C3)CC1`, the INHIBITION is listed as 30.9%.
For the compound `CC(C)CS(=O)(=O)N1C[C@@H]2C[C@H](C(=O)N3CCCC3)[C@H](C1)O2`, the INHIBITION was determined as 32.5%.
With `COc1ccc(CNC(=O)N2CCN(C)[C@@H]3CS(=O)(=O)C[C@@H]32)cc1`, the INHIBITION is recorded as 0.891%.
For `Cc1ccc(S(=O)(=O)c2ncccc2CN2CCCC2)cc1`, the INHIBITION is 42.4%.
Take `CNS(=O)(=O)c1cccc(C(C)NCc2ccc(C)o2)c1` (stereo unspecified): the INHIBITION is reported as 35.4%.
Regarding `CC(C)n1ccnc1CNC(=O)c1cccc(CCC(C)(C)O)c1`, the INHIBITION stood at 54.5%.
Consider `CC(C)OCCN1CCN(C(C)c2nc(C3CC3)no2)CC1` (stereo unspecified), for which the INHIBITION turned out to be 33.6%.
As for `O=c1[nH]c(N2CCCCC2)nc2c1CCN(Cc1cccnc1)C2`, the INHIBITION is 8.72%.
The figure for `CC(=O)Nc1cccc(OCCNC(=O)N(C)Cc2ccncc2)c1` is 57.7%; for `CCSc1ccccc1C(=O)NCC1CCN(Cc2ccsc2)CC1` it is 13.6%; for `CN(C)c1ncccc1CNS(=O)(=O)c1cc(F)ccc1F` it is -27.8%.
As for `O=S(=O)(c1ccccc1)N1C[C@@H]2COC[C@]2(COCC2CC2)C1`, the INHIBITION is 44.2%.
With `Cc1nnc(NC(=O)CN2CCc3nn(C(C)C)c(=O)cc3C2)s1`, the INHIBITION is on record as -18%.
Take `CCS(=O)(=O)NCC1CCN(c2cnccn2)CC1`: the INHIBITION is listed as 40%.
As for `O=C(NC1CCN(C(=O)C2CCCCC2)C1)c1ccncc1Cl` (stereo unspecified), the INHIBITION stood at 14.1%.
`O=c1oc(-c2ccc(F)cc2)nn1CN1CCN(C2CCCC2)CC1`: the INHIBITION is on record as 29.4%.
Regarding `Cc1nc(C)c(C(=O)N2CCc3nc4c(C)csc4c(=O)n3CC2)s1`, the INHIBITION came out at 39.7%.
`Cc1ccccc1CN(C)C(C(N)=O)c1ccccc1` (stereo unspecified): the INHIBITION is given as 43.1%.
In the case of `COc1c(CNC2CCOc3ccccc32)c(C(C)C)nn1C` (stereo unspecified), the INHIBITION was found to be 47.1%.
The value for `CCC(=O)N1CCC2(CC1)CC(N1CCOCC1)c1cc(C)ccc12` (stereo unspecified) was 61.8%.
Take `CN(Cc1ccccc1C(F)(F)F)C(C(N)=O)c1ccccc1` (stereo unspecified): the INHIBITION is given as 36.3%.
In the case of `c1ccc(NC[C@@H]2CCC[C@@H]3CN(Cc4csnn4)C[C@@H]32)nc1`, the INHIBITION is listed as 15.9%.
Turning to `O=C1CCCCCN1Cc1nc(C2(c3ccc(F)cc3)CCOC2)no1` (stereo unspecified), the INHIBITION is -26.8%.
The figure for `CNS(=O)(=O)c1cccc(C(C)NCc2ccc(F)c(F)c2)c1` (stereo unspecified) is 59.4%; for `COc1cc(C2(C(=O)N3CCCC(n4cncn4)C3)CC2)ccc1C` (stereo unspecified) it is -7.81%.
As for `CCc1nnsc1C(=O)N1CCOC(c2nc(C)n[nH]2)C1` (stereo unspecified), the INHIBITION turned out to be 51.3%.
The value for `O=C(CCc1ccc(-n2cnnn2)cc1)Nc1nncs1` was 40.6%.
For `CCN(CC)C(=O)c1nnsc1-c1ccc(C)cc1`, the INHIBITION is 54.8%.
Consider `O=C(NCc1cccnc1)[C@@H]1C[C@H]2[C@H](CCN2c2ncc(F)cn2)O1`, for which the INHIBITION worked out at 21.8%.
For `CN(C)C(=O)CNC(=O)Nc1cccc(Cl)c1SC(F)F`, the INHIBITION amounted to 23.2%.
The value for `O=C(C1CN(CC2CCOCC2)CC12CCOCC2)N1CCOCC1` (stereo unspecified) was 23.3%; that for `CS(=O)(=O)c1cccc(C(N)c2ccc(F)c(F)c2)c1` (stereo unspecified) was -15%; that for `O=C(NCc1cccnc1)C1CC(=O)N(CC2CC2)C1` (stereo unspecified) was 37%.
Consider `Cc1nsc(NC(=O)N2CCCCC2CCO)n1` (stereo unspecified), for which the INHIBITION stood at 66.5%.
Consider `COCCNC(=O)c1cc2c(nc1O)CC(c1cccs1)CC2=O` (stereo unspecified), for which the INHIBITION was 55.2%.
As for `CCOC(=O)c1sc2ccsc2c1CNS(C)(=O)=O`, the INHIBITION is given as 7.925%.
For the compound `CN(C)[C@@H]1CCN(C(=O)C2CCOCC2)[C@H]1Cc1ccncc1`, the INHIBITION was found to be 0.804%.
The value for `O=C(NC1CC1)[C@@H]1CCO[C@@H]2CCN(C3CCCC3)C[C@H]21` was 3.25%; that for `Cn1cc2ncn(CCCOc3cccnc3)c(=O)c2n1` was 14.3%; that for `O=C(O)CCC(=O)Nc1nn(Cc2ccc(F)cc2)cc1Cl` was 46.6%.
Regarding `COc1c(C2CCCN2CC(=O)Nc2cccnc2)c(C)nn1C` (stereo unspecified), the INHIBITION is recorded as 19.4%.
The value for `CN(C)CC1CN(Cc2ccc(F)cc2)Cc2nccn2C1` (stereo unspecified) was 24.1%; that for `Cc1nc(CN(C)CC2CCCN(CCc3ccc(Cl)cc3)C2)n(C)n1` (stereo unspecified) was 39.3%; that for `O=C(NCC1CC1)[C@H]1C[C@H]2CN(C(=O)NCc3ccccc3)C[C@@H]1O2` was 13.6%.
As to `Cc1ccc(NC(=O)c2cccc(OCc3nnnn3C)c2)nc1`, the INHIBITION came out at -1.57%.
Turning to `CCC(C)NC(=O)c1ccc(NC(=O)CCCn2cncn2)c(C)c1` (stereo unspecified), the INHIBITION is 5.64%.
Turning to `Cc1cc(C2CCCN(CCCS(N)(=O)=O)C2)n[nH]1` (stereo unspecified), the INHIBITION was 16.8%.
The figure for `Cc1nnc(N2C[C@@H](OCC3CCCC3)[C@H]3OCCC[C@H]32)s1` is -36%.
The value for `O=C(c1ccccn1)N1CC[C@@H](N2CCOCC2)[C@@H]1Cc1ccccc1` was 39.2%.
For the compound `COc1ccc2c(c1)OCC(Cc1ccc(C)nc1N)C2` (stereo unspecified), the INHIBITION was 57.2%.
Turning to `CC1=C(c2ccc(F)cc2)S(=O)(=O)N=C1N1CCc2ccccc21`, the INHIBITION is on record as 0.29%.
As for `CC(=O)N1CCC2(CC1)CN(CC(C)C)CC21CCNC1=O` (stereo unspecified), the INHIBITION is on record as -33.1%.
The figure for `COc1ccc2c3c1CN(C(=O)N(C)C)CC3=CC(C)(C)CO2` is 25.3%.
For the compound `COc1cc(C(=O)N(Cc2ccco2)C2CC2)cc(OC)c1OC`, the INHIBITION worked out at 53.4%.
Take `Fc1cc(CNCc2ccc3c(c2)CCO3)ccc1N1CCOCC1`: the INHIBITION came out at 55.1%.
As to `Cc1cnc2n(c1=O)CC(C(=O)NC1CC1)CS2` (stereo unspecified), the INHIBITION is recorded as -14.6%.
On to `CC(=O)NCC(=O)N1CCC2(CC1)CN(c1cccnc1)C(=O)CO2`, for which the INHIBITION came out at 17.1%.
The value for `CN(C)c1ccc2c(c1)CN(C(=O)c1ccnnc1)C2c1cnco1` (stereo unspecified) was -0.554%.
Turning to `CNCc1n[nH]c(=O)n1-c1ccccc1Oc1ccccc1`, the INHIBITION is listed as -107%.
Regarding `Cn1cc(NC(=O)c2cccc3cccnc23)ccc1=O`, the INHIBITION is given as -10.8%.
On to `CN(C)c1cccc(C2CCN(C3COCC3O)CC2)n1` (stereo unspecified), for which the INHIBITION is on record as 26.7%.
Consider `c1ncc2c(n1)CN(CC1CCCCO1)CC2` (stereo unspecified), for which the INHIBITION was 87.1%.
The value for `CS(=O)(=O)N1Cc2ccccc2CC2(CCN(Cc3ccccc3)C2)C1` (stereo unspecified) was 55.7%; that for `CC(=O)Nc1ccc(Oc2ccc(CN3CCCC3)cc2F)cc1` was 45.1%; that for `COc1c(C)cnc(CNC(=O)CCOCC(C)C)c1C` was -74%.
As for `CS(=O)(=O)N1CCCN(c2nccn3cnnc23)CC1`, the INHIBITION is on record as -39.2%.
For the compound `Cc1ccc(S(=O)(=O)c2ncccc2CN2CCN(CCO)CC2)cc1`, the INHIBITION is on record as 68.4%.
For the compound `CCCc1noc2ncc(C(=O)N3CCCC3c3cnn(C)c3)cc12` (stereo unspecified), the INHIBITION is recorded as -29.1%.
The figure for `CC(=O)NCCn1ccnc1-c1cccc(C(C)N(C)C)c1` (stereo unspecified) is 30.3%; for `C[C@]12CCCCN(C(=O)c3ccccn3)[C@H]1CCCC(=O)N2` it is 11.1%.
With `CCO[C@@H]1CCN(C(=O)N(C)C)[C@@H]1Cc1cnn(C)c1`, the INHIBITION is 12.4%.
The value for `CCN1CC(C(=O)NCc2nn(CC)c3ccccc23)CCC1=O` (stereo unspecified) was 65%.
Consider `COCCN1CC[C@@H](OC)[C@@H]1Cc1ccccc1`, for which the INHIBITION turned out to be -34.7%.
The value for `CC(C)c1ncc(-c2cc(C3CCC3)nc(N)c2C#N)cn1` was 62.6%; that for `Cc1cncc(C(=O)N2CCO[C@H]3[C@H](OCCN(C)C)CC[C@@H]32)c1` was 14.5%; that for `CC(C)C(C(=O)N1CCN(Cc2cscn2)CC1)n1cncn1` (stereo unspecified) was -7.71%.
For the compound `CCC(=O)N1CCN(C(=O)NCCOc2ccc3c(c2)CCC3)CC1`, the INHIBITION came out at 30.2%.
`CCn1nc(C)c(CNC(=O)c2nnc3ccccc3n2)c1C`: the INHIBITION stood at 58.2%.
For `CCn1cc(NC(=O)NCC(C)(C)N2CCc3ccccc3C2)cn1`, the INHIBITION is recorded as -31.8%.
The value for `c1cnc2c(C3CCN(Cc4ccsc4)CC3)n[nH]c2n1` was 64.8%.
Regarding `COc1ccc(N2CCN(C(=O)OC(C)(C)C)C(C(=O)O)C2)cc1` (stereo unspecified), the INHIBITION stood at 2.55%.
The figure for `CC(C1CCN(Cc2c(Cl)cncc2Cl)CC1)N1CCOCC1` (stereo unspecified) is 52.5%; for `Cc1cnn(CCNCc2nnc(C3CC3)o2)c1` it is 21.2%.
With `CCc1nnc2n1CCN(C(=O)c1ccc(C)c(S(N)(=O)=O)c1)C2`, the INHIBITION came out at 36.8%.
The value for `CN(C)CCN1C(=O)CCC12CCCN(C(=O)c1ccncc1F)C2` (stereo unspecified) was -24.1%; that for `CN1CCC(Cc2nc(-c3ccnn3C)n(Cc3ccccc3)n2)CC1` was 64.6%; that for `CC1CN(C)CCN1C(=O)c1ccn(-c2ccccc2Cl)n1` (stereo unspecified) was -25.6%.
Turning to `CC(c1ccc(F)cc1F)N1CCN(CCC(=O)NC(N)=O)CC1` (stereo unspecified), the INHIBITION is on record as -8%.
On to `CCc1cc(NCCCOC2CCN(C)CC2)ncn1`, for which the INHIBITION amounted to 25.5%.
Turning to `COCc1n[nH]c2c1CN(Cc1ccccn1)C2`, the INHIBITION came out at 47.5%.

The values above are taken from ChEMBL document CHEMBL4513216, “Probing the Open Global Health Chemical Diversity Library for Multistage-Active Starting Points for Next-Generation Antimalarials” (ACS Infect Dis, 2020).
